Values joined by “and” are separate entries in the source; they are usually repeats but may differ in a detail not shown here. Equal values may be shown once. Compounds without any hit were thinned out: in the full panel of roughly 83,000, 20% have a hit.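 A percent growth of 40 corresponds to 60% growth inhibition; 0 means no net growth; -100 means all cells died. Active threshold: below 10.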 Unmarked numbers belong to inactive results. Active and inactive are the calls of the source.
What follows are molecules tested on HS 578T breast (assay: NCI-60 one-dose screen, 48 h (100 = growth as untreated, 0 = no growth, -100 = all killed)). Settings: 10 µM unless noted.
Experimental: Growth inhibition of the HS 578T human tumor cell line is measured as a screen for anti-cancer activity. Cells are grown in 96 well plates and exposed to the test compound for 48 hours. Compounds are tested at a single concentration, which is 10^-5 M for most compounds. The reported endpoint is percent growth (GI% or GIPRCNT), where numbers from 0 - 100% represent growth inhibition, and numbers from -100% - 0 represent cell death. For example, a value of 40 represents 60% growth inhibition. A value of 0 means no net growth occurred over the course of the experiment. A value of -40 indicates 40% of cells at the beginning of the experiment died by the end of the experiment. A value of -100 means all cells are dead at the end of the experiment.
NCI-60 Human Tumor Cell Lines Screen was performed using the standard one-dose NCI protocol, which is described in more detail at https://dtp.cancer.gov/discovery_development/nci-60/default.htm.
Compounds with GIPRCNT values below 10 were considered active. Activity score was based on GIPRCNT using the following formula: […]
Score is 0 for GIPRCNT values of 100 or above, 50 for GIPRCNT values of 0, and 100 for GIPRCNT values of -100.

SMILES | growth
ClC1OC(Cl)(Cl)C(Cl)(Cl)OC1(Cl)Cl (stereo not given) | 135%
C[C@]12CC[C@H](O)C[C@@H]1CC[C@@H]1[C@@H]2CC[C@]2(C)OC(=O)CC[C@@H]12 | 111%
CCC(=O)C(CC(C)[N+](C)(C)C)(c1ccccc1)c1ccccc1 (stereo not given) | 107%
O=C(Cc1ccccc1)c1ccccc1 | 90.3%
S=P(SP(=S)(c1ccccc1)c1ccccc1)(c1ccccc1)c1ccccc1 | 93.8%
CC(C)CCC1C(=O)NC(=O)NC1=O | 96.6%
CC1(C)N=C(N)N=C(N)N1c1ccc(CCC(=O)Nc2ccc(S(=O)(=O)F)cc2)cc1 | 82%
Cc1cc(N(CCCl)CCCl)ccc1C=Nc1ccc(-c2csc(-c3ccccc3)n2)cc1 | 107%
O=C(O)C1C(C(=O)O)C2(Cl)C(Cl)=C(Cl)C1(Cl)C2(Cl)Cl (stereo not given) | 116%
CCCCOC(N)=O | 110%
O=[P+](O)c1cccnc1 | 105%
C#COc1cccc(Nc2ncnc3cc(NC(=O)CF)ccc23)c1 | 44.2% [6.25 µM]
Cc1nc2ccccc2c(=O)n1-c1ccccc1F | 100%
COc1cc2c(cc1OC)[C@@H]1C(=O)c3ccc4c(c3O[C@@H]1CO2)C[C@H](C(C)C)O4 | 115%
CN1CCc2cc3c(cc2C1O)OCO3 (stereo not given) | 55.3% and 103%
O=C1c2ccccc2C(=O)N1N1CC1c1ccccc1 (stereo not given) | 112%
Nc1ccc(P(=O)(O)O)cc1 | 110%
CCOC(=O)c1cncn1C(C)c1ccccc1 (stereo not given) | 97.2%
CN(C)c1ccc([N+](=O)[O-])c([N+](=O)[O-])c1 | 96.4% and 103%
O=[N+]([O-])c1cc(Cl)c(Cl)c([N+](=O)[O-])c1Cl | 106%

SMILES | growth
CN(C)c1ccc(N)cc1 | 100% and 54.5%
COc1ccc(N)cc1OC | 116%
O=C/C=C/c1ccco1 | 107%
CCN1C(=O)NC(=O)C(C)(N2C(=O)c3c(F)c(F)c(F)c(F)c3C2=O)C1=O (stereo not given) | 12.1%
CNC(=O)Oc1ccc(Cl)cc1SSc1cc(Cl)ccc1OC(=O)NC | 85.6%
O=NN1CCCCC1 | 97.3%
C[C@]12CC[C@@H](OC(=O)N(CCCl)N=O)C[C@@H]1CC[C@@H]1[C@@H]2CC[C@]2(C)C(=O)CC[C@@H]12 | 81.6%
O=S(=O)(c1ccc(O)cc1)c1ccccc1O | 104%
Cn1cc(C(=O)C[n+]2ccccc2)c2ccccc21 | 96.8%
CCOC(=O)P(=O)(OCC)OCC | 109%
C[C@]12CCc3sc(Nc4ccc(O)cc4)nc3C1=CC[C@@H]1[C@@H]2CC[C@]2(C)C(=O)CC[C@@H]12 | 53.6%
C[C@@H]1C/C=C\C(=O)O[C@H](/C=C/C#C/C=C/C(C)(C)[C@@H](O)c2cccc(O)c2Br)[C@@H](C)/C=C/[C@H](C)C[C@H](OC(N)=O)C1 | 54.8%
C[C@]12CC[C@H]3[C@@H](CC=C4c5nc(-c6ccc(Br)cc6)sc5CC[C@@]43C)[C@@H]1CC[C@@H]2O | 74%
Cc1cc[c-]cc1.Fc1c[c-]c(-c2ccccn2)c(F)c1.N#CCC[PH+](CCC#N)c1ccccc1.[Pt+2] | 40.6%
O=C(O)C(O)c1ccc(Cl)cc1 (stereo not given) | 102% and 99.7%
O=C(O)C(Br)CBr (stereo not given) | 111%
Cc1cc(Br)c([N+](=O)[O-])cc1[N+](=O)[O-] | 105%
CCCCCCCCCCCCCCCC[n+]1ccccc1 | -26.3% (active) and -12.5% (active)
O=Cc1cn(Cc2ccccc2)c2ccccc12 | 150%
O=S(=O)(F)c1cccc(Cl)c1C[P+](c1ccccc1)(c1ccccc1)c1ccccc1 | 103%

Reference: PubChem BioAssay (NCI)
